# Laboratory results from PubChem BioAssay.
# The source made the active and inactive calls. Unless noted, the rule behind the calls is not given here.
# How the values were obtained:
# [1] = system: Wnt5a (protein binding on small-molecule microarray); assay: Wnt5a binders on small-molecule microarray, primary screen, biophysical, 635/667 nm fluorescence (AID 1142); details: 635 nm fluorescence, higher = more signal;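 note: fluorescence read at 667 nm with signal to noise per printed feature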
# [2] = cell viability in Huh7 cells, primary screen, cytotoxicity control for HCV replication inhibitor project, CellTiter-Glo luminescence, basal, 48 h (AID 1143); details: Huh7 HCV replicon, higher = more signal, called active from +8 up or from −8 down;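 note: Huh7 hepatoma cells carrying a hepatitis C replication reporter with no stimulus; test concentration not given here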
# [3] = P. aeruginosa biofilm formation inhibitors, primary screen, PAO1 strain, BacTiter-Glo luminescence, LB-PBS (AID 1144); details: 12 h, higher = more signal
# [4] = CREB reporter modulators without forskolin, primary screen, cell-based, PC12, CRE-LacZ reporter, unstimulated (AID 1145); details: no forskolin, luminescence, 4.5 h, higher = more signal, called active from +8 up or from −8 down
# [5] = CREB reporter modulators under forskolin, primary screen, cell-based, PC12, CRE-LacZ reporter, forskolin-stimulated (AID 1146); details: luminescence, 4.5 h, higher = more signal, called active from +8 up or from −8 down;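 note: PC12 cells with 6xCRE LacZ reporter stimulated by forskolin 10 µM; beta-galactosidase reporter signal reflecting CREB driven transcription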
# [6] = biological target: Streptavidin (Streptomyces avidinii) (UniProt P22629); assay: streptavidin binders on small-molecule microarray, primary screen, artefact control for SMM compound annotation, biophysical, 635/667 nm fluorescence (AID 1147); details: streptavidin binding, higher = more signal;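 note: signal reflects streptavidin binding to arrayed compounds as a control protein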
# Chain of Streptavidin (Streptomyces avidinii) (P22629 whole entry, looked up): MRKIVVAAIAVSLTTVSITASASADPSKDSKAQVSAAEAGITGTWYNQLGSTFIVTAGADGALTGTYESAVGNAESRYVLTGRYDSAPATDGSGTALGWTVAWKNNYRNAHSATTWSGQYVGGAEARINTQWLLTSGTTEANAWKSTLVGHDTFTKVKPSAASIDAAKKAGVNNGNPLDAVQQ
# [7] = small-molecule binders of probe aInhba, primary screen, biochemical, small-molecule microarray, 635/667 nm fluorescence (AID 1148); details: higher = more signal;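 note: score merges 667nm spot fluorescence with signal-to-noise for antibody binding to printed compounds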
# Torsin-1A (Homo sapiens) [8] = biological target: Torsin-1A (Homo sapiens) (UniProt O14656); assay: torsin A binders from cell lysate, primary screen, small-molecule microarray, wild-type, 635/667 nm (AID 1149); details: COS7 hTOR1A-WT lysate, 635 nm fluorescence, higher = more signal
# Chain of Torsin-1A (Homo sapiens) (O14656 whole entry, looked up): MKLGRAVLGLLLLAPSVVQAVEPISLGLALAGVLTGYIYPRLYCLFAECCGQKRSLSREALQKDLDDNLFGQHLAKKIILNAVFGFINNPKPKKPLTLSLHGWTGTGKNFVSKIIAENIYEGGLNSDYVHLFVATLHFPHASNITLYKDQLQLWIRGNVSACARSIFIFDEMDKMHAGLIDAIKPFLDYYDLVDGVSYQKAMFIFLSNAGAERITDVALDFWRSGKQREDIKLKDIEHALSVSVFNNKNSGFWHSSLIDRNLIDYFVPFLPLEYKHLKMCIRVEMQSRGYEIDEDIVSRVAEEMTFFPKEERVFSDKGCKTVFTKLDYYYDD
# Torsin-1A (Homo sapiens) [9] = biological target: Torsin-1A (Homo sapiens) (UniProt O14656); assay: small-molecule binders of mutant TOR1A in lysate, primary screen, cell lysate, small-molecule microarray, COS7 lysate, 635/667 nm fluorescence (AID 1150); details: COS7 hTOR1A mutant lysate, 635 nm fluorescence, higher = more signal;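 note: score pools 667 nm emission and signal to noise measuring lysate protein binding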
# [10] = system: Sonic hedgehog protein (Shh); assay: small-molecule binders of Shh protein, primary screen, biochemical, small-molecule microarray, 635/667 nm fluorescence (AID 1151); details: small-molecule microarray binding, 635 nm fluorescence; higher = more signal;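 note: Shh protein binding to compounds spotted on small-molecule microarray slides; score combines spot fluorescence intensity with signal-to-noise across triplicate slides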
# [11] = E. coli DRC41 culture turbidity changes, primary screen, E. coli filamentation inducer project, strain DRC41, OD650, 48 h (AID 1152);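 note: E. coli MC1000 strain DRC41 lacking acrAB efflux pump and sulA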; details: E. coli DRC41 (acrAB sulA), higher = more signal, called active from +8 up or from −8 down
# [12] = small-molecule binders of probe aLefty1, primary screen, biochemical, small-molecule microarray, 635/667 nm fluorescence (AID 1153); details: higher = more signal;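 note: score merges spot fluorescence with signal-to-noise ratio from the scanned slide images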
# [13] = PSAC antagonists in infected red cells, primary screen, cell-based, P. falciparum Indochina, OD700, 1 h (AID 1154); details: P. falciparum Indochina infected RBC osmotic lysis, higher = more signal, called active from +8 up or from −8 down
# [14] = PSAC antagonists in infected red cells, primary screen, cell-based, P. falciparum Indochina, OD700, 2 h (AID 1155);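 note: lysis reports solute entry through the parasite surface anion channel PSAC; channel blockers reduce lysis of infected cells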; details: P. falciparum Indochina infected erythrocytes, osmotic lysis OD700; higher = more signal, called active from +8 up or from −8 down
# [15] = osmotic lysis modulators in infected erythrocytes, primary screen, PSAC antagonist project, cell-based, P. falciparum Indochina, OD700, 3 h (AID 1156); details: higher = more signal, called active from +8 up or from −8 down
# [16] = PSAC antagonists in infected red cells, primary screen, cell-based, P. falciparum Indochina, OD700, 18 h (AID 1157); details: P. falciparum Indochina infected erythrocytes, osmotic lysis OD700, 18 h; higher = more signal, called active from +8 up or from −8 down
# [17] = modulators of S6 phosphorylation in cells, primary screen, cell-based, A549, cytoblot, luminescence, serum-stimulated (AID 1158); details: A549 phospho-S6 cytoblot, 5 h, higher = more signal;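 note: serum-stimulated A549 lung adenocarcinoma cells; signal is phosphorylated S6 detected by cytoblot immunostaining with HRP secondary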
# [18] = biological target: NADPH oxidase 2 (Homo sapiens) (UniProt P04839); assay: NOX2-dependent H2O2 signal modulators, primary screen, NOX inhibitor project, cell-based, HEK293-NOX2, PMA-stimulated, Amplex Red fluorescence (AID 1159); details: 45 min, higher = more signal, called active from +8 up or from −8 down; note: test concentration not given here
# Chain of NADPH oxidase 2 (Homo sapiens) (P04839 whole entry, looked up): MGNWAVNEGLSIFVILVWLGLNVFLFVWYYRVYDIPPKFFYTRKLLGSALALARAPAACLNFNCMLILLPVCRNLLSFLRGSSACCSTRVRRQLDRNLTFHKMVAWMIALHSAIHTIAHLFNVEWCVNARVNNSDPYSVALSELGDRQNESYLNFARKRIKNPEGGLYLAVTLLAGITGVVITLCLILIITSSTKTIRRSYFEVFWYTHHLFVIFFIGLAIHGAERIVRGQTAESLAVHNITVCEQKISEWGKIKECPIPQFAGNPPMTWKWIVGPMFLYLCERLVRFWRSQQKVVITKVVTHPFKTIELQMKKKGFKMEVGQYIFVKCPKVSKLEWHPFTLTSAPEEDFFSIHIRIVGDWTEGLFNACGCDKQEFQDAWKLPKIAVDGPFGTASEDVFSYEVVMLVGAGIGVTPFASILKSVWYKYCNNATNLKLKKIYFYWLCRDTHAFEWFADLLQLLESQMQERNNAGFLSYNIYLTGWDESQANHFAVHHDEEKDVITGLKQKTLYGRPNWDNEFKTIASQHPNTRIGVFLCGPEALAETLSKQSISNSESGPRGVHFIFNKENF
# [19] = biological target: NADPH oxidase 4 (Homo sapiens) (UniProt Q9NPH5); assay: NOX4-dependent H2O2 signal modulators, primary screen, NOX inhibitor project, cell-based, HEK293-NOX4, tetracycline-induced, Amplex Red fluorescence (AID 1160); details: 45 min, higher = more signal, called active from +8 up or from −8 down
# Chain of NADPH oxidase 4 (Homo sapiens) (Q9NPH5 whole entry, looked up): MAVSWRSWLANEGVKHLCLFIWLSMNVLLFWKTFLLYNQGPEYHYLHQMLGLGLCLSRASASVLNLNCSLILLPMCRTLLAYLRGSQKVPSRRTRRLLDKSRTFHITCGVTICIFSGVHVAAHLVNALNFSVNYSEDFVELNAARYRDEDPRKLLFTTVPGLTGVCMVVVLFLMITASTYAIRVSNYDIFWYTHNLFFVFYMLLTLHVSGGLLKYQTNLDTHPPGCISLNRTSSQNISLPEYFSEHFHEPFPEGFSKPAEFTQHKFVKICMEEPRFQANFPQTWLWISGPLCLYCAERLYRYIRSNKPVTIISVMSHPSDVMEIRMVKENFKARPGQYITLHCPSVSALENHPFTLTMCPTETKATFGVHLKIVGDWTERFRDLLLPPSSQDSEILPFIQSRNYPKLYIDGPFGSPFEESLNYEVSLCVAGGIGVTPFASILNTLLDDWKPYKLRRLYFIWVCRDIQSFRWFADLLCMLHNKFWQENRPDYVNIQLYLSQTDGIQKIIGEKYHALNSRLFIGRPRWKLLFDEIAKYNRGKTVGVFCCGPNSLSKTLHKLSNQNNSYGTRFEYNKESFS
# [20] = biological target: NADPH oxidase 5 (Homo sapiens) (UniProt Q96PH1); assay: NOX5-dependent H2O2 signal modulators, primary screen, NOX inhibitor project, cell-based, HEK293-NOX5, Amplex Red fluorescence (AID 1161); details: HEK293-NOX5, ionomycin, 45 min, higher = more signal
# Chain of NADPH oxidase 5 (Homo sapiens) (Q96PH1 whole entry, looked up): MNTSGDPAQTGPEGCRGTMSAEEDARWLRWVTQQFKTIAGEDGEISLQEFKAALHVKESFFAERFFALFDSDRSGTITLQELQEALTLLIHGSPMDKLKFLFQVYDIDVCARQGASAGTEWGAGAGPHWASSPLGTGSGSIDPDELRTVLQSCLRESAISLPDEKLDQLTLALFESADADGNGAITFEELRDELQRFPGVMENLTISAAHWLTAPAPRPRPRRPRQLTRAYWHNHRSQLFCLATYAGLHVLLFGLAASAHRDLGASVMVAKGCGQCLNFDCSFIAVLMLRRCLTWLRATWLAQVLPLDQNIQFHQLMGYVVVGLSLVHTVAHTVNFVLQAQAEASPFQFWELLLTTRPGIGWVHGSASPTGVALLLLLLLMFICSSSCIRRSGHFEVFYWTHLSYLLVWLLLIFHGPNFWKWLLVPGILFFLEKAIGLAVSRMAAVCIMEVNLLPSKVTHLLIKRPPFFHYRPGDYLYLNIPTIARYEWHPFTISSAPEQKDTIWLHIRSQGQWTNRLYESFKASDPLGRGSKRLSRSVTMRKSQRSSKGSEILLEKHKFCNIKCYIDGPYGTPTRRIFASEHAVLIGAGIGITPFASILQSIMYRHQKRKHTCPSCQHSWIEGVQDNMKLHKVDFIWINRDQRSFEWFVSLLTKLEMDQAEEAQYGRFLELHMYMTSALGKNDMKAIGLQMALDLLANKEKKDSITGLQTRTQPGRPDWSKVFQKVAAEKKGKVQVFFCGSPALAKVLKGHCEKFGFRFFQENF
SMILES,composite z-score [1],z-score [2],z-score [3],z-score [4],z-score [5],composite z-score [6],composite z-score [7],composite z-score (Torsin-1A (Homo sapiens) [8]),composite z-score (Torsin-1A (Homo sapiens) [9]),composite z-score [10],z-score [11],composite z-score [12],z-score [13],z-score [14],z-score [15],z-score [16],z-score [17],z-score [18],z-score [19],z-score [20]
O=C(NCCN1CCOCC1)[C@@H]1c2ccccc2C(=O)N(C2CCCCC2)[C@H]1c1ccc(CO)cc1,-0.178,-0.742 (inactive),0.00698 (inactive),0.791 (inactive),-0.168 (inactive),0.254,-0.153,-0.945,-0.653,-0.908,-0.306 (inactive),-0.007,3.9 (inactive),1.22 (inactive),1 (inactive),0.403 (inactive),0.227,0.822 (inactive),1.3 (inactive),0.579
O=C1O[C@H](c2ccccc2)[C@H](c2ccccc2)N2[C@H]1[C@@H](C(=O)N1CCCCCCC1)[C@]1(C(=O)Nc3ccc(C#CCCO)cc31)[C@H]2c1ccccc1OCCO,2.73,-3.61 (inactive),0.999 (inactive),-0.698 (inactive),-1.19 (inactive),4.08,2.33,3.84,3.83,2.53,0.609 (inactive),2.89,1.54 (inactive),1.19 (inactive),2.13 (inactive),0.565 (inactive),-0.319,1.31 (inactive),0.959 (inactive),1.67
COC(=O)[C@@]1(Cc2ccc(OC)cc2)[C@H]2c3cc(C(=O)N(C)C)n(Cc4ccc(S(C)(=O)=O)cc4)c3C[C@H]2CN1C(=O)c1ccccc1,-0.0427,-2.9 (inactive),-1.05 (inactive),-1.14 (inactive),-1.33 (inactive),1.24,0.431,2.24,1.29,-0.599,-0.752 (inactive),1.06,1.85 (inactive),0.451 (inactive),0.954 (inactive),-0.336 (inactive),4.44,1.04 (inactive),1.74 (inactive),-3.36
O=C(NC1CC1)[C@@H]1c2ccccc2C(=O)N(Cc2ccccc2Cl)[C@H]1c1ccc(CO)cc1,0.201,-2.67 (inactive),-0.764 (inactive),-0.0888 (inactive),-1.69 (inactive),0.384,0.225,0.725,0.941,0.957,4.2 (inactive),0.208,3.45 (inactive),0.652 (inactive),-1.05 (inactive),0.204 (inactive),2.67,-1.1 (inactive),0.54 (inactive),0.33
CCCC=C(CCC)[C@@H](NC(=O)c1cccs1)c1ccc(C(F)(F)F)cc1,0.374,-3.78 (inactive),-0.407 (inactive),-0.761 (inactive),0.796 (inactive),0.882,0.473,0.598,0.704,1.18,-0.938 (inactive),0.504,3.15 (inactive),-0.119 (inactive),1.36 (inactive),-1.39 (inactive),1.42,-4.56 (inactive),-3.52 (inactive),-2.77
COCCOC(=O)N1C(=O)[C@@]2(c3cc(C#CCNC(N)=O)ccc31)[C@H](C(=O)Nc1nc3ccccc3s1)[C@H]1C(=O)O[C@H](c3ccccc3)[C@H](c3ccccc3)N1[C@@H]2c1ccc(OCCO)cc1,0.341,0.759 (inactive),-0.609 (inactive),-0.874 (inactive),-0.274 (inactive),0.664,0.261,-0.0017,0.452,0.969,-0.537 (inactive),0.729,2.48 (inactive),1.23 (inactive),0.0531 (inactive),0.559 (inactive),-0.0692,1.42 (inactive),1.19 (inactive),1.4
C=CCOC(=O)[C@@H]1[C@H]2C(=O)O[C@H](c3ccccc3)[C@H](c3ccccc3)N2[C@H](c2ccc(OCCOC(=O)[C@H]3C[C@H]4C(=O)N5CCC[C@H]5C(=O)N4[C@H]3c3ccc(O)cc3)cc2)[C@@]12C(=O)Nc1ccc(I)cc12,0.259,-2.3 (inactive),-0.212 (inactive),0.277 (inactive),-0.466 (inactive),-0.033,-0.0775,0.919,0.98,2.15,0.371 (inactive),0.19,1.37 (inactive),-0.552 (inactive),0.777 (inactive),-1.37 (inactive),0.718,0.986 (inactive),1.1 (inactive),1.36
O=C1O[C@@H](c2ccccc2)[C@@H](c2ccccc2)N2[C@@H](c3ccccc3OCCO)[C@]3(C(=O)Nc4ccc(C#CC5=CCCCC5)cc43)[C@@H](C(=O)N3CCCCCCC3)[C@H]12,2.24,-4.53 (inactive),0.189 (inactive),-0.203 (inactive),0.188 (inactive),3.51,2.23,2.81,2.9,1.22,-0.511 (inactive),2.96,-0.0047 (inactive),0.0859 (inactive),-0.339 (inactive),0.68 (inactive),-0.359,0.624 (inactive),0.55 (inactive),-0.797
O=C1OCCC/C=C\[C@H]2OC34C=CCN(Cc5ccccc5)C(=O)[C@H]3N(CCCO)C(=O)[C@@H]4C12 (stereo not given in full),-0.597,-0.639 (inactive),2.87 (inactive),0.593 (inactive),-0.59 (inactive),-1.1,-0.176,-1.14,-2.13,-0.85,0.616 (inactive),0.042,1.21 (inactive),0.486 (inactive),-0.0156 (inactive),0.211 (inactive),-0.506,1.76 (inactive),-1.71 (inactive),2.38
CC#CC(=O)Oc1ccccc1C=CC(=O)OCC,-0.0407,-1.99 (inactive),-1.69 (inactive),-0.0696 (inactive),1.7 (inactive),0.066,-0.206,-0.402,0.222,0.0449,-0.158 (inactive),-0.0011,8.09 (active),1.47 (inactive),0.692 (inactive),0.903 (inactive),-0.275,-0.405 (inactive),-0.806 (inactive),1.8
C=C(C)[C@@H]1CC=C(C(O)C2C=CC3C(=O)N(C)C(=O)C3N2Nc2ccccc2)CC1 (stereo not given in full),0.297,0.435 (inactive),-0.309 (inactive),0.626 (inactive),1.26 (inactive),0.178,0.0013,0.425,0.385,1.89,-1.54 (inactive),0.42,1.89 (inactive),0.344 (inactive),0.683 (inactive),1.59 (inactive),-0.549,-1.1 (inactive),-2.76 (inactive),-2.23
CCOC(=O)C1=C[C@@H](C(C)(C)C)N(S(=O)(=O)c2ccc(C)cc2)[C@H]1c1ccc(F)cc1,0.219,-3.79 (inactive),0.673 (inactive),0.0423 (inactive),0.81 (inactive),1.1,0.255,0.159,0.575,0.584,-1.68 (inactive),-0.0162,0.957 (inactive),0.716 (inactive),-0.862 (inactive),0.634 (inactive),-0.827,-0.829 (inactive),-0.217 (inactive),0.821
C=C(/C(=C/C[C@H](OC(C)=O)c1ccc(CO)o1)c1cc(C(=O)OC)ccc1OC)C(C)C,0.0267,-3.56 (inactive),0.263 (inactive),2.22 (inactive),0.769 (inactive),-0.489,0.0051,-0.501,0.241,1.05,0.376 (inactive),-0.0559,2.48 (inactive),-1.22 (inactive),2.6 (inactive),-2.17 (inactive),2.41,-1.66 (inactive),-1.85 (inactive),-2.34
CN(C)CCCCCCNC(=O)[C@H]1C[C@H]2C(=O)N[C@@H](CCCCN)C(=O)N2[C@H]1c1cccc(OCCO)c1,1.73,0.0574 (inactive),0.949 (inactive),0.688 (inactive),0.691 (inactive),2.14,0.778,3.76,3.35,1.43,-0.497 (inactive),2.71,2.2 (inactive),0.192 (inactive),0.32 (inactive),0.229 (inactive),-0.268,1.65 (inactive),1.03 (inactive),1.24
COCCOC(=O)N1C(=O)[C@@]2(c3cc(C#Cc4ccc(OC)cc4)ccc31)[C@H](c1ccc(OCCO)cc1)N1[C@H](c3ccccc3)[C@H](c3ccccc3)OC(=O)[C@H]1[C@@H]2C(=O)N1CCN(c2ncccn2)CC1,0.377,-0.438 (inactive),-0.112 (inactive),0.0695 (inactive),0.559 (inactive),0.165,0.0464,0.846,0.775,1.69,-0.0791 (inactive),0.042,5.07 (inactive),2.39 (inactive),0.738 (inactive),1.17 (inactive),-0.451,0.938 (inactive),-1.34 (inactive),0.656
CC(C)N1C(=O)C[C@@](C(=O)NCC(F)(F)F)(c2ccc([N+](=O)[O-])cc2)[C@H]1c1ccc(CO)cc1,-0.492,-4.06 (inactive),-1.76 (inactive),-0.761 (inactive),-1.24 (inactive),0.14,-0.128,0.894,0.0412,1.24,1.09 (inactive),-0.101,0.642 (inactive),-0.558 (inactive),0.533 (inactive),-1.68 (inactive),2.47,0.271 (inactive),0.465 (inactive),-0.127
